PubChem BioAssay (NCI)
Several values for one entry are separate records, joined by “and”; a condition that tells them apart may be missing. Equal entries are not always repeated. Compounds without any hit were thinned out: in the full panel of roughly 83,000, 20% have a hit.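 Cell lines were cultured in 96-well plates, exposed to a single compound concentration, and assessed for percent growth 48 hours later.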 Activity calls are given as the source filed them. How the source made its calls: active means growth percent below 10; inactive means the rest.

Test system: MDA-MB-468 breast
Assay: NCI-60 one-dose screen, 48 h (100 = growth as untreated, 0 = no growth, -100 = all killed)
Settings: 10 µM unless noted

Row | SMILES | growth
1 | O=C1Nc2ccccc2/C1=C/c1cccn1CCCCCCn1c2ccccc2c(=O)c2ccccc21 | 8.47% (active)
2 | CCCCCCCCCCCCCCCCCCOP(=O)([O-])OC1CC[N+](C)(C)CC1 | 0% (active)
3 | COc1ccc(C2=C/C(=C\c3ccc(Cl)cc3)C(=O)NN2C(=S)NN)cc1 | 82.7% (inactive)
4 | Clc1cccc(C2Cc3cnccc3-c3[nH]c4ccncc4c32)c1 (centres undefined) | 5.96% (active)
5 | CC(C)N(C(=O)c1ccccc1)C(C)C | 86.2% (inactive)
6 | O=C1CS/C(=N/c2nnc(-c3ccc(O)cc3)s2)N1 | 116% (inactive)
7 | CNCc1cccc2c1OCCOCCOCCNS(=O)(=O)c1ccc(cc1)-c1cnc(N)c(n1)C(=O)N2 | 35.6% (inactive)
8 | CN(C)c1ccc2cc(-c3nc4ccccc4s3)c(N)nc2c1 | 56.9% (inactive)
9 | CCOc1nc(-c2ccccc2)cc2c(O)c(-c3nnco3)[nH]c(=O)c12 | 16.6% (inactive)
10 | O=C(Cc1ccccc1)NC(c1ccc(Cl)cc1)c1c(O)ccc2ccccc12 (centres undefined) | 7.01% (active)
11 | COC(=O)C(Cc1cn(C(C)=O)c2ccccc12)P(=O)(OC)OC (centres undefined) | 101% (inactive)
12 | CC(=O)Nc1ccc(S(=O)(=O)N2C(=O)CCC2C(=O)Nc2ccccc2)cc1 (centres undefined) | 40.3% (inactive)
13 | CSc1nnc(-c2cnn3c2NC(c2ccccc2)C3)n1-c1ccc(C(F)(F)F)cc1 (centres undefined) | 71.1% (inactive)
14 | COc1ccc2oc3c4[nH]c5ccccc5c4c4c(c3c2c1)C(=O)N(O)C4=O | 104% (inactive)
15 | CNC(=O)c1cc(N2CCc3cc(NC(=O)Nc4ccc(Cl)c(C(F)(F)F)c4)ccc32)ccn1 | 57% (inactive)
16 | COc1ccc(NC(=O)c2cc(OC)c(OC)c(OC)c2)cc1O | 29.8% (inactive)
17 | COc1ccc(C(c2ccc(OCCN(C)C)cc2)c2cc3ccccc3c3ccccc23)cc1 (centres undefined) | 2.65% (active)
18 | Oc1cc2ccccc2c(-c2c(O)c(O)cc3ccccc23)c1O | 26.6% (inactive)
19 | O=C(N/N=C/c1ccc(O)cc1O)c1ccc(Nc2ccnc(C(F)(F)F)c2)cc1 | 29.5% (inactive)
20 | COc1ccc(CCN(C)CCCC(C#N)(c2ccc(OC)c(OC)c2)C(C)C)cc1OC (centres undefined) | 97.9% (inactive) and 89.5% (inactive)

Row | SMILES | growth
21 | COc1ccc(-c2nc3cc(C(=O)NCc4ccccc4)ccc3n2C2CCCCC2)cc1 | 98.4% (inactive)
22 | N/C(=N\C(N)=N\c1nc2ccccc2s1)c1ccncc1 | 56.6% (inactive)
23 | CNc1ccc2nc3ccc(=[N+](C)C)cc-3sc2c1 | -48.1% (active) and -39.5% (active)
24 | C#C[C@@]1(O)[C@@H](CO)O[C@@H](n2cc(Cl)c3c(N)ncnc32)[C@@H]1O | -49% (active)
25 | CC(C)OC(=O)Nc1cc(F)c(F)cc1F | 84% (inactive)
26 | CN(C)c1nc(-c2cccs2)n2nc(-c3ccco3)cc2n1 | 7.52% (active)
27 | CC1=C(C(=O)n2c3ccccc3c3ccccc32)C(c2cccc([N+](=O)[O-])c2)C(C(=O)n2c3ccccc3c3ccccc32)=C(C)N1 | 118% (inactive)
28 | CN(C)CCCn1c2c(c3ccc(N4CCNCC4)cc3c1=O)C(=O)c1ccccc1-2 | -17.2% (active)
29 | Nc1ncnc2c1ncn2C1OC(CO)C2OC21 (centres undefined) | 93.5% (inactive)
30 | CC(C)C[C@H](C(=O)O)N(C)C(=O)[C@@H]1CCCN1C(=O)[C@H](C)OC(=O)[C@H](CCC(N)=O)NC(=O)[C@@H]1CCC(=O)N1 | 107% (inactive)
31 | CN(CSc1ccc(Cl)cc1)c1ccc(CSc2ccc(Cl)cc2)cc1 | 17.2% (inactive)
32 | Cc1ccc(Sc2oc(-c3ccc(C)cc3)nc2[P+](c2ccccc2)(c2ccccc2)c2ccccc2)cc1 | -36.5% (active)
33 | Cc1nc2sc(C(=O)Nc3cccc(Cl)c3C)c(N)c2cc1C(O)c1ccccc1 (centres undefined) | 18.5% (inactive)
34 | CC(C)(C)OC(=O)N1C=C/C(=C\Cn2cc(-c3ccccc3)nn2)CC1 | 26.4% (inactive)
35 | C/C(=C\c1cnc(C)s1)[C@@H]1C[C@@H]2O[C@@H]2CCC[C@H](C)[C@H](O)[C@@H](C)C(=O)C(C)(C)[C@@H](O)CC(=O)O1 | 43.4% (inactive)
36 | CCOC(=O)Nc1nc2ccc(SCC(C)C)cc2s1 | 2.1% (active)
37 | O=C(NC1CCCCCC1)c1ccc2c(=O)n3c(nc2c1)CCCCC3 | 81.2% (inactive)
38 | COc1cc2cc(NCc3ccc(F)cc3)nc(C)c2cc1OC | 62.8% (inactive)
39 | COc1cc(NC(=O)c2cc3ccccc3cc2O)c(OC)cc1Cl | -5.6% (active)
